The panel holds about 83,000 compounds, 20% with a hit somewhere; the sample as a whole holds those more often.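 Cells were grown in 96-well plates and exposed to the test compound at a single concentration for 48 hours; results are reported as percent growth, with values below 10 considered active.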 A number with no mark means an inactive call. Active and inactive are the calls of the source.

Among the test systems are NCI-H23 lung; NCI-H226 lung; NCI-H322M lung; HOP-62 NSCLC; NCI-H460 lung; HOP-92 NSCLC; NCI-H522 lung; A549/ATCC NSCLC; 786-0 renal; COLO 205 colon.
Common to all, as to assay: NCI-60 one-dose screen, 48 h (100 = growth as untreated, 0 = no growth, -100 = all killed)
Holding throughout (settings): 10 µM unless noted

As to `Cc1nc2sc(C(=O)Nc3ccccc3)c(N)c2cc1C(=O)c1ccccc1`, the growth with NCI-H23 lung was 64.4%; with NCI-H226 lung, 31.3%; in the assay on NCI-H322M lung, 39.4%; in the assay with HOP-62 NSCLC it was 34.5%; in the assay on NCI-H460 lung it was 6.08% (active); in the assay with HOP-92 NSCLC, 59.8%. Besides, the growth is 50.2% in the assay with NCI-H522 lung, 23.7% in the assay with A549/ATCC NSCLC, 44.4% in the assay with 786-0 renal and -25% (active) in the assay on COLO 205 colon.
Take `N#CC1C=CN(CC(N)=O)c2ccc3cccnc3c21` (stereo not given): the growth with NCI-H23 lung was 94.7%; in the assay with NCI-H226 lung it was 87.5%; in the assay with NCI-H322M lung it was 97.3%; in the assay with HOP-62 NSCLC, 95.2%; with NCI-H460 lung it was 103%; in the assay on HOP-92 NSCLC, 98.3%. Besides, the growth in the assay on NCI-H522 lung was 85.6%; in the assay with A549/ATCC NSCLC it was 88.9%; in the assay with 786-0 renal, 98.3%; in the assay with COLO 205 colon it was 80.3%.
In the case of `CCC(C)N(c1ccc(Cl)cc1)c1nc(-c2ccc(Br)cc2)cs1` (stereo not given), the growth in the assay with NCI-H23 lung was 88.6%; in the assay with NCI-H226 lung it was 93.1%; in the assay on NCI-H322M lung it was 91.4%; in the assay with HOP-62 NSCLC it was 90.9%; in the assay on NCI-H460 lung, 98%; with HOP-92 NSCLC, 94.4%. In addition, the growth is 89.2% in the assay on NCI-H522 lung, 95.6% in the assay with A549/ATCC NSCLC, 96% in the assay on 786-0 renal and 112% in the assay with COLO 205 colon.
As to `O=C(Nc1ncc(Cc2ccc(Cl)c(C(F)(F)F)c2)s1)c1ccc2nnsc2c1`, the growth was 37.4% in the assay with NCI-H23 lung; 66.5% in the assay with NCI-H226 lung; 69.2% in the assay on NCI-H322M lung; 51.5% in the assay on HOP-62 NSCLC; 27.2% in the assay with NCI-H460 lung; 64.9% in the assay on HOP-92 NSCLC. Moreover, the growth in the assay with NCI-H522 lung is 38.7%; in the assay on A549/ATCC NSCLC it was 40.7%; in the assay with 786-0 renal it was 53.2%; in the assay on COLO 205 colon, 57.3%.
As to `COc1cc(NC(C)CCCNC(C)C)c2ncccc2c1OC` (stereo not given), the growth was 89.5% in the assay on NCI-H23 lung; 95% in the assay on NCI-H226 lung; 99.7% in the assay on NCI-H322M lung; 98.3% in the assay with HOP-62 NSCLC; 98.6% with NCI-H460 lung; 74.6% with HOP-92 NSCLC. The growth in the assay on NCI-H522 lung is 69.6%; in the assay on A549/ATCC NSCLC, 102%; in the assay on 786-0 renal, 86.8%; in the assay with COLO 205 colon it was 90.6%.
Turning to `CC(C)(C)n1cc(-c2ccnc(NCCNS(=O)(=O)c3cccc(F)c3)c2)c(-c2ccccc2)n1`, the growth in the assay on NCI-H23 lung was 79.1%; in the assay with NCI-H226 lung, 90.1%; in the assay with NCI-H322M lung, 97.8%; with HOP-62 NSCLC, 101%; in the assay on NCI-H460 lung, 90.7%; in the assay with HOP-92 NSCLC, 3.59% (active). In addition, the growth was 79.8% with NCI-H522 lung, 79.9% in the assay on A549/ATCC NSCLC, 81.2% with 786-0 renal and 78.3% in the assay with COLO 205 colon.
For the molecule `O=C1C(Cl)=C(Oc2ccccc2)C(=O)c2ccccc21`, the growth was 85.9% with NCI-H23 lung; 90.8% in the assay on NCI-H226 lung; 83.1% with NCI-H322M lung; 86% in the assay on HOP-62 NSCLC; 94.4% in the assay on NCI-H460 lung; 72.6% in the assay with HOP-92 NSCLC. Moreover, the growth in the assay on NCI-H522 lung was -83.3% (active); in the assay on A549/ATCC NSCLC, 100%; in the assay on 786-0 renal, 94.1%; in the assay on COLO 205 colon, 32.3%.
For `N#Cc1c(-c2cccs2)cc(-c2cccnc2)[nH]c1=O`, the growth was 102% with NCI-H23 lung; 98.5% in the assay with NCI-H226 lung; 96.8% in the assay on NCI-H322M lung; 90.3% in the assay with HOP-62 NSCLC; 110% in the assay with NCI-H460 lung; 104% with HOP-92 NSCLC. Also, the growth was 98.7% in the assay with NCI-H522 lung, 97.8% in the assay on A549/ATCC NSCLC, 103% with 786-0 renal and 97.2% with COLO 205 colon.
As to `Nc1ncnc2c1N=C(c1ccc3c(c1)OCO3)CC(c1cccc(Nc3ccnc4cc(Cl)ccc34)c1)N2` (stereo not given), the growth with NCI-H23 lung is 49.8%; in the assay on NCI-H226 lung, 69.8%; in the assay on NCI-H322M lung, 76.2%; with HOP-62 NSCLC, 64%; in the assay on NCI-H460 lung, 59.8%; in the assay with HOP-92 NSCLC, 26.6%. Besides, the growth is 58% in the assay on NCI-H522 lung, 67.2% in the assay with A549/ATCC NSCLC, 55.1% with 786-0 renal and 82.7% in the assay on COLO 205 colon.
Regarding `Cc1c(-c2nc3ccc(F)cc3c(=O)[nH]2)c2ccccc2n1C`, the growth with NCI-H23 lung is 50.5%; in the assay on NCI-H226 lung, 61.1%; in the assay with NCI-H322M lung, 78.5%; in the assay with HOP-62 NSCLC, 38.4%; in the assay with NCI-H460 lung it was 16.2%; in the assay with HOP-92 NSCLC, 60.5%. The growth with NCI-H522 lung was 42%; in the assay on A549/ATCC NSCLC it was 46.4%; with 786-0 renal, 37.9%; in the assay on COLO 205 colon it was 30.9%.
With `C=C1C(=O)O[C@H]2[C@H]1CC/C(COC(=O)NCc1ccc(Cn3c(=O)sn(CCI)c3=O)cc1)=C\CC[C@@]1(C)O[C@@H]21`, the growth in the assay on NCI-H23 lung was 88.5%; in the assay with NCI-H226 lung, 85.7%; in the assay with NCI-H322M lung it was 96.4%; in the assay with HOP-62 NSCLC, 114%; in the assay on NCI-H460 lung, 98.1%; with HOP-92 NSCLC, -19% (active). Besides, the growth is -92.8% (active) in the assay on NCI-H522 lung, 108% in the assay on A549/ATCC NSCLC, 59.6% in the assay on 786-0 renal and -24.1% (active) with COLO 205 colon.
In the case of `N#Cc1nc(-c2ccccc2)oc1S(=O)(=O)N1CCOCC1`, the growth in the assay with NCI-H23 lung is 89.9%; in the assay with NCI-H226 lung it was 102%; in the assay with NCI-H322M lung it was 100%; in the assay on HOP-62 NSCLC, 97.9%; in the assay on NCI-H460 lung, 109%; in the assay on HOP-92 NSCLC it was 108%. Besides, the growth was -55.5% (active) in the assay on NCI-H522 lung, 94.5% in the assay on A549/ATCC NSCLC, 88% in the assay with 786-0 renal and 0.0605% (active) with COLO 205 colon.

For the origin of these results see PubChem BioAssay (NCI).
